PubChem BioAssay AID2315 (National Center for Advancing Translational Sciences (NCATS), 2010)
The campaign covered roughly 290,000 compounds. About 27,000 (9.3%) were called active. Shown is part of a subset that was picked to be rich in actives. A number with no mark means an inactive call. No stated cut-off is given here; in the data, active means inhibition mostly above about 28% (no sharp cut-off); inactive means mostly below about 43%.

Experiment: A qHTS for Small Molecule Inhibitors of Shiga Toxin; further: 0% is about no effect
Conditions: Vero cells, Shiga toxin protein synthesis inhibition reporter; at 38.7 µM, stronger effect = higher value

Point of comparison: `CC(=O)c1ccc(OCCN2CCOCC2)cc1`, inhibition 32.1%. Against it:
- COc1ccc(C(=O)NCc2cn3ccccc3n2)cc1 — lower, 8.12%
- Cc1ccc2nc(COc3ccc(N(C)S(=O)(=O)c4ccccc4)cc3)cc(=O)n2c1 — lower, 13.5%
- CCCNC(=O)CSc1nc(Cc2ccccc2)nc2ccccc12 — lower, -9.69%
- CCC(C(=O)NCCC(C)C)N(Cc1ccccc1Cl)C(=O)c1snc(C(N)=O)c1N (stereo not drawn) — lower, -5.11%
- Cn1cc(S(=O)(=O)Nc2ccc(Cl)cc2Cl)c(=O)n(C)c1=O — lower, -4.85%
- COc1ccc(CN2CCNC(=O)C2CC(=O)NCc2cn[nH]c2-c2ccccc2)c(F)c1 (stereo not drawn) — lower, -2.54%
- COc1ccc(C)cc1N(C(=O)Cn1nnc(-c2ccc(C)o2)n1)C(C(=O)NC1CCCC1)c1ccncc1 (stereo not drawn) — lower, -2.11%
- Cc1ccc(S(=O)(=O)NC2CCCCCC2)cc1C(N)=O — lower, -3.95%
- CCn1cc(CCC(=O)NCc2ccc(F)cc2)c2ccccc21 — lower, -4.61%
- CCOC(=O)Cc1csc(SCc2cc(=O)oc3cc(O)ccc23)n1 — lower, -5.09%
- COCc1cc(=O)oc2cc(NS(=O)(=O)c3ccc(C)cc3)ccc12 — lower, 7.5%
- CN1/C(=c2/s/c(=C3/C(=O)N(c4ccccc4)NC3=Nc3ccccc3)n(C)c2=O)C(C)(C)c2ccccc21 — lower, -12.9%
- CC(C)(C)c1ccccc1NC(=O)CN1C(=O)NC2(CCCC2)C1=O — lower, -11.9%
- O=C(CN1CCN(c2ccc(O)cc2)CC1)Nc1ccc(-c2ccccc2)cc1 — lower, 2.35%
- CC(=O)c1ccc(S(=O)(=O)N2CCC3(CC2)OCCO3)cc1 — lower, -3.96%
- CN1C(=O)/C(=N/OC(=O)c2ccccc2Br)c2ccccc21 — lower, -3.77%
- CCC1C(=O)c2ccccc2N(C)C1=O (stereo not drawn) — lower, -0.747%
- CCc1ccc(S(=O)(=O)Nc2cc3c(cc2N2CCCCC2)n(C)c(=O)c(=O)n3C)cc1 — lower, -14.2%
- Cc1c(Cl)cccc1NC(=O)CCC(=O)N/N=C/c1ccco1 — lower, 4.7%
- CC(C)(c1ccccc1)c1ccc(OCCN2CCCC2)cc1 — lower, -9.76%
- CC(C)(C)NC(=O)C(c1ccc(Cl)cc1)N(CCO)C(=O)c1snc(C(N)=O)c1N (stereo not drawn) — lower, -5.05%
- COc1ccccc1C(C)NC(=O)Cc1ccsc1 (stereo not drawn) — lower, -7.47%
- COc1ccc(C2CC(c3cccs3)=NN2c2nc(C)c(C(C)=O)s2)cc1OC (stereo not drawn) — lower, 15.6%
- CC(=O)Oc1ccccc1C1=NN(C(C)=O)C(c2ccccc2)C1 (stereo not drawn) — lower, 18.4%
- COc1ccc(C2CC(c3cccs3)=NN2c2ccc(F)cc2)cc1OC (stereo not drawn) — lower, 26.5%
- COc1ccc(C2CC(c3cccs3)=NN2C(=O)COC(=O)c2cc3ccccc3cc2O)cc1OC (stereo not drawn) — lower, -13.7%
- O=C(c1ccccc1)N1N=C(c2ccccc2O)CC1c1ccc(Br)cc1 (stereo not drawn) — lower, 10.4%
- COc1ccc(C2=NN(c3ccccc3)C(c3cccs3)C2)cc1 (stereo not drawn) — lower, 3.11%
- CS(=O)(=O)N1CCN(CC(=O)NC2CCCC2)CC1 — lower, -2.76%
- O=C(Nc1ccc(Cl)cc1)c1cccc(OC(=S)N2CCOCC2)c1 — lower, 18%
- O=C(COc1ccc(Cl)cc1Cl)N/N=C/c1ccccn1 — lower, 8.65%
- CSc1ncccc1C(=O)NCc1ccccc1Cl — lower, -6.54%
- CC1(C)Cc2ccccc2-c2[nH]c(=S)[nH]c(=O)c21 — lower, -5.22%
- Brc1ccc(Nc2c3c(nc4ncnn24)CCC3)cc1 — lower, -2.6%
- COCc1cc(=O)n2[nH]c(C)c(-c3ccccc3)c2n1 — lower, 8.24%
- COC(=O)c1c(-c2ccc(C)cc2)csc1N — lower, -0.659%
- CN(C(=O)COC(=O)c1nc(Cl)ccc1Cl)C1CCS(=O)(=O)C1 (stereo not drawn) — lower, -15.4%
- CC(=O)c1nn(-c2cccc(C(F)(F)F)c2)c(=O)[nH]c1=O — lower, 21.6%
- O=C1CSC(=S)N1c1ccc(Cl)c(Cl)c1 — lower, 24.6%
- CCCNC(=O)c1cnc(-c2ccccc2)nc1-c1ccccc1 — lower, -8.32%
- CCOc1ncccc1C(=O)OCc1cn2cc(Cl)ccc2n1 — lower, 18.7%
- O=C(/C=C/c1ccc2c(c1)OCO2)NCc1cn2cc(Cl)ccc2n1 — lower, 21.3%
- CC(C)CC(=O)N1CCN(Cc2cccc(Cl)c2)CC1 — lower, -12.6%
- CC(=O)N(c1ccc2oc(=O)sc2c1)S(=O)(=O)c1ccc(C)cc1 — lower, -13.9%
- CCC1=C(OC(=O)N(CC)CC)N2C(=O)OC(=NCCc3c[nH]c4ccccc34)[C@]2(C)[C@H]2C1=CC[C@H]1C(=O)N(CC)C(=O)[C@H]12 — lower, 2.44%
- O=C(CCC(=O)N/N=C/c1ccc(Br)o1)N/N=C/c1ccc(Br)o1 — lower, 5.62%
- O=C(CN1C(=O)COc2ccccc21)NCCN1CCc2ccccc2C1 — lower, 29.8%
- CC(OC(=O)CN1C(=O)COc2ccccc21)C(=O)NCc1ccc(F)cc1 (stereo not drawn) — lower, -12.1%
- CC(C)C[C@@H](CO)N1CCN(Cc2ccc(O)cc2)CCC1=O — lower, 7.05%
- O=C(NCCOc1ccccc1)c1ccccc1 — higher, 42.2%
- COCCCNC(=S)NNC(=O)C(O)(c1ccccc1)c1ccccc1 — lower, -12.4%
- CCCCCC(=O)NC(=S)NNC(=O)c1ccc([N+](=O)[O-])cc1 — lower, -13.4%
- CC(=O)NC(=S)Nc1ccc(NC(=S)NC(=O)c2ccc([N+](=O)[O-])cc2)cc1 — lower, -11.1%
- COc1ccc(CNC(=O)C(C)NCc2ccccc2Cl)cc1 (stereo not drawn) — lower, -9.04%
- Cc1ccc(S(=O)(=O)N(CC(=O)Nc2cccnc2)c2ccc(Br)cc2)cc1 — lower, -36.9%
- CN(C)CCCn1c(=O)n(Cc2ccccc2)c(=O)c2c3c(sc21)CCCCC3 — lower, -7.1%
- C=CCn1c(-c2sc(-c3ccccc3)nc2C)n[nH]c1=S — lower, 24.9%
- Cc1nc(-c2ccccc2)sc1-c1nc(-c2ccccc2)ncc1S(=O)(=O)c1ccccc1 — lower, -10.1%
- CCOc1cc(C(=S)N2CCOCC2)ccc1OS(=O)(=O)c1ccc(Br)cc1 — lower, 1.09%
- C=CCOc1ccccc1NC(=O)CN1C(=O)CNC1=O — lower, -4.23%
- COc1ccc(OC)c(NC(=O)c2cccc(S(=O)(=O)N3CCN(C(C)=O)CC3)c2)c1 — lower, 1.91%
- COc1ccccc1C(=O)OCC(=O)NCCNC(=O)COC(=O)c1ccccc1OC — lower, -3.42%
- Cc1ccc(-c2noc(CN3CCN(Cc4ccccc4)CC3)n2)cc1 — higher, 41.3%
- Cc1cccc(-c2nc(Nc3ccc(O)cc3)c3ccccc3n2)c1 — lower, -1.6%
- Cc1ccc(-c2noc(CSc3nnc(-c4ccccc4)n3C)n2)cc1 — lower, -2.98%
- Cc1cccc(-c2noc(CCC(=O)NC3CCCC3)n2)c1 — lower, 24.9%
- O=C(O)CC(CC(=O)N1CCOCC1)c1ccccc1 (stereo not drawn) — lower, -6.69%
- Cc1c(NC(=O)c2c([N+](=O)[O-])cnn2C)c(=O)n(-c2ccccc2)n1C — lower, -11.5%
- Cc1ccc(OCC(=O)Nc2ccccc2C(=O)NC2CC2)cc1C — lower, -4.84%
- COc1ccc(C(=O)CC2C(=O)N(C)C(=O)N(C)C2=O)cc1 — lower, 13.8%
- COc1ccc(OCCC(=O)c2ccc(OC)cc2)cc1 — lower, -6.88%
- Cc1ccc(C(=O)c2coc3ccc(O)c(CN(C)C)c23)cc1 — lower, -0.742%
- Cc1ccc(S(=O)(=O)NCCSC(C)(C)C)cc1 — lower, -15.2%
- O=C(O)CC/C(=C\c1cc2c(cc1Br)OCO2)c1nc2ccccc2s1 — lower, -7.28%
- O=S(=O)(ON(c1ccccc1)S(=O)(=O)c1ccccc1)c1ccccc1 — lower, -5.69%
- Cc1ccc(S(=O)(=O)c2ccc(Oc3ccccc3)cc2)cc1 — lower, -11.7%
- COC(=O)c1ccc(NC(=O)CSc2nncn2-c2cccnc2)cc1 — lower, 29.9%
- CC(Sc1nnc(CNC(=O)c2ccccc2F)n1C)C(=O)Nc1nccs1 (stereo not drawn) — lower, -6.1%

In the case of `O=Cc1ccc(OCc2cn3ccccc3n2)cc1`, the inhibition is reported as 57.2% (active).
In the case of `Cc1ccn(-c2cccc(-n3ccc(C)n3)n2)n1`, the inhibition is reported as 132% (active).
For `Cc1ccc2c(CSc3nncs3)cc(=O)oc2c1`, the inhibition was 120% (active).
For `CN1C(=O)/C(=C\c2cc(Br)cs2)c2ccccc21`, the inhibition was 76.4% (active).
In the case of `c1ccc(-c2ccc(OCCN3CCOCC3)cc2)cc1`, the inhibition is reported as 86.3% (active).
With `Oc1ccccc1C1=NN(c2ccccc2)C(c2ccccc2)C1` (stereo not drawn) the inhibition was 55.6% (active).
For `COc1ccc(C2CC(c3cccs3)=NN2c2ccccc2)cc1` (stereo not drawn), the inhibition was 83% (active).
With `COc1ccccc1N1N=C(c2cccs2)CC1c1ccccc1` (stereo not drawn) the inhibition was 36.3% (active).
For `Nc1scc(-c2ccncc2)c1Cl`, the inhibition was 64.7% (active).
For `Clc1ccc2nc(CSc3ccccc3)cn2c1`, the inhibition was 31.5% (active).
With `O=C(CN1C(=O)COc2ccccc21)Nc1ccc(F)cc1` the inhibition was 74.4% (active).
With `COCCCNC(=S)NC(=O)c1ccccc1` the inhibition was 50.8% (active).
With `COCCCNC(=S)NC(=O)c1ccc([N+](=O)[O-])cc1` the inhibition was 34% (active).
With `Cc1nc(-c2ccccc2)sc1-c1nnc(C2CC2)o1` the inhibition was 87.2% (active).
With `Cc1cccc(-c2noc(-c3ccc(F)cc3)n2)c1` the inhibition was 152% (active).
With `Cc1ccc(Cc2nc(-c3cccc(C)c3)no2)cc1` the inhibition was 48.1% (active).
With `CO/N=C/CC(=O)c1ccc(OC)cc1` the inhibition was 91.1% (active).
In the case of `CC(C)(C)SCCSC1=CC(=O)CC(c2ccccc2)C1` (stereo not drawn), the inhibition is reported as 75.7% (active).
For `CC1=C/C(=N\OS(=O)(=O)c2ccccc2)C=CC1=O`, the inhibition was 67.3% (active).
